Screen size: about 360,000 compounds; about 2,400 (0.67%) were called active. The sample as a whole holds a higher share of actives than the screen did. Values without a mark were called inactive. Cut-off read from the data, not from the text of the source: active = enhancement above about 30%; inactive = the rest.
Molecular target: Thyrotropin-releasing hormone receptor (Homo sapiens) (UniProt P34981)
Test: qHTS for Small Molecule Agonists and Allosteric Enhancers of Human TRH Receptor: Primary Screen for Enhancers; note: 0% is about no effect
Conditions: TRHR cells, fluo-8 calcium fluorescence, EC20 TRH enhancement; at 2 µM; hits give high values
How it was run: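 Enhancer read-out: after compound pinning and an initial kinetic agonist-mode read, an EC20 of TRH (10 nM final) was injected and fluo-8 calcium signal (Ex 480/Em 530) followed at 1 s/cycle for 100 cycles in TRHR-expressing cells.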

Thyrotropin-releasing hormone receptor (Homo sapiens), sequence (P34981 whole entry, looked up): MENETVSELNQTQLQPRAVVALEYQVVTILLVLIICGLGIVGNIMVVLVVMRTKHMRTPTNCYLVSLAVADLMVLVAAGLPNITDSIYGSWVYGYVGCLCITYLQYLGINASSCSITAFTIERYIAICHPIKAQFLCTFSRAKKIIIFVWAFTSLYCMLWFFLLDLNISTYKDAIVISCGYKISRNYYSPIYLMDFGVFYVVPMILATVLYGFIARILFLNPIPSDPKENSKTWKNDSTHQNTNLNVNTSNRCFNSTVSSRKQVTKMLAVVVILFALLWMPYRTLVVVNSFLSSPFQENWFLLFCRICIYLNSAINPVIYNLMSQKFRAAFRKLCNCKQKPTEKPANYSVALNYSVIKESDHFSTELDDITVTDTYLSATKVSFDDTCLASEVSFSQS

Compound	enhancement
O=C(CNC(=O)c1ccco1)OCC(=O)c1ccccc1	14.7%
Nc1ncc(S(=O)(=O)Nc2ccc(OC(F)(F)F)cc2)cn1	-5.87%
CCOc1ccc(Nc2ncnc3scc(-c4ccc(OC)cc4)c23)cc1	-0.508%
Cc1cc(C)c2oc(C(=O)Nc3c(C(=O)Nc4ccccc4)oc4ccccc34)cc(=O)c2c1	-1.76%
Cc1n[nH]c(C)c1S(=O)(=O)N1CCCC(C(=O)NCC2COc3ccccc3O2)C1 (stereo not given)	-5.61%
COc1ccc(Nc2ncc3c(n2)CCN(C(=O)OC(C)(C)C)C3)cc1	2.63%
CC(C)(C)n1c(=O)[nH]c2c(c1=O)CCC2	-6.6%
COc1ccc(C2CC(=O)Nc3sc(=N)c4c(N)c(C#N)c(N)nc4c32)cc1OC (stereo not given)	33.8% (active)
CC(C(=O)N(C)CC(=O)Nc1ccccc1C(F)(F)F)N1C(=O)c2ccccc2C1=O (stereo not given)	35.3% (active)
CCN1CCC(N(Cc2ccc(F)cc2)C(=O)Nc2cc(C)ccc2C)CC1	10%
COc1ccccc1N1CCN(c2ccc(=O)n(CC(=O)NCc3ccc(OC(C)C)cc3)n2)CC1	2.06%
O=C(CNC(=O)c1ccc(Cl)cc1Cl)OC(C(=O)Nc1cc(C(F)(F)F)ccc1Cl)c1ccccc1 (stereo not given)	10.6%
Cc1cc(C(=O)CCl)c(C)n1CC1COc2ccccc2O1 (stereo not given)	45.8% (active)
Cc1cc(C)cc(NC(=O)NC2CCCCCCC2)c1	-4.13%
COc1ccc2c(c1)Cc1sc(NC(=O)c3ccccc3Br)nc1-2	4.8%
N#Cc1ccc(Oc2cc(C(F)(F)F)nc(-c3ccccn3)n2)cc1	55.8% (active)
CC(CCc1ccccc1)NC(=O)c1cnc(Cl)c(Cl)c1 (stereo not given)	-11.8%
CN1CCOc2cc(S(=O)(=O)N3CCN(S(=O)(=O)c4c(F)cccc4F)CC3)cnc21	-0.823%
C=CCO/N=C/C1=C(O)C(C(=O)OC)C(C)(C)CC1=O (stereo not given)	-2.52%
COc1ccc(NC(=O)CSc2nc(C)cs2)cc1	33.7% (active)
CCCC(=O)C1=C(N(C)c2ccccc2)CC(C)(C)C(C(=O)OC)C1=O (stereo not given)	36.8% (active)
CCCc1cc(=O)[nH]c(SCC(=O)c2c(N)n(CC(C)C)c(=O)n(C)c2=O)n1	38.3% (active)
CCOc1ccc(NC(=O)COc2ccc(C(=O)NC3CCCc4ccccc43)cc2OC)cc1 (stereo not given)	3.25%
Cc1ccc(NC(=O)COC(=O)CNC(=O)c2ccc(Cl)cc2Cl)cc1S(=O)(=O)N1CCOCC1	1.95%
Cc1nc(CN(C)C(=O)CC2C(=O)NCCN2Cc2ccc(F)cc2)cs1 (stereo not given)	20.6%

Compound	enhancement
Cc1noc(C)c1-c1ccc2ncnc(NCc3ccc(F)c(F)c3)c2c1	-4.49%
COc1ccc(C2CC(=O)Nc3c2c(=O)nc2c(C)cccn32)cc1OC (stereo not given)	15%
CC1COc2ccccc2N1S(=O)(=O)c1ccccc1 (stereo not given)	-5.39%
Cc1ccc(NC(=O)CSc2nc3c([nH]c4ccccc43)c(=O)n2-c2ccccc2)cc1Cl	-2.92%
CCOc1cc(/C=C2\SC(N3CCCC(C)C3)=NC2=O)ccc1O (stereo not given)	-4.09%
Cc1ccc(S(=O)(=O)c2nc(-c3cccs3)oc2NCc2cccnc2)cc1	-3.44%
COc1ccc(-n2nc(C(=O)NCCc3ccc(Cl)cc3)c3c4ccccc4n(C)c3c2=O)cc1Cl	-3.1%
C/C(=N\NC(=O)c1cccc([N+](=O)[O-])c1)c1cccnc1	3.55%
COc1cccc(CN(C)CC(=O)Nc2ccccc2C(=O)Nc2ccccc2)c1	2%
COc1cccc(CC2(CO)CCN(Cc3cnc(-c4cccc(C)c4)nc3)CC2)c1	1.96%
Cc1cc(C)n(S(=O)(=O)c2cccc([N+](=O)[O-])c2)n1	-7.84%
CSCC(=O)N1CCCC(C(=O)c2cc(F)ccc2F)C1 (stereo not given)	-3.7%
Cc1ccc(S(=O)(=O)c2nnn3c2nc(N2CCN(c4ccccc4F)CC2)c2cc(Cl)ccc23)cc1C	15.1%
COc1ccccc1C(=O)NCC(=O)NCCSc1ccc(Br)cc1	0.828%
COC(=O)c1cc(N2CCNCC2)nc2ccccc12	50.7% (active)
CCOc1ccc(C(C)=O)cc1COC(=O)c1cnc(Cl)c(Cl)c1	22.5%
COc1ccc(OC)c(-c2noc(N3CCN(c4cc(Cl)ccc4C)CC3)n2)c1	-2.59%
COc1cc(C(=O)N(Cc2ccc(C(C)C)cc2)C2CCS(=O)(=O)C2)cc(OC)c1OC (stereo not given)	-5.35%
COc1cc2c(cc1OC)C(COc1ccc(F)cc1)N(C(=O)c1ccccc1F)CC2 (stereo not given)	-0.875%
COc1ccc(-c2csc(Nc3ccccn3)n2)cc1	34.5% (active)
CCC(C)NC(=O)Cn1c(=O)n(-c2ccc(Cl)cc2)c(=O)c2c3c(sc21)CCCC3 (stereo not given)	2.95%
Cc1ccc(S(=O)(=O)N2CCN(CC(=O)N/N=C/c3ccc(Br)s3)CC2)cc1	47.7% (active)
O=S(=O)(c1ccc2c(c1)OCCCO2)N1CCN(S(=O)(=O)c2c(F)cccc2F)CC1	2.65%
COC(=O)c1c(NC(=O)c2ccc(Cl)c(Cl)c2)sc2c1CCCC2	12.7%
COc1cccc(NC(=O)CSC2=Nc3ccccc3C3=NC(CC(=O)NC4CCCCC4)C(=O)N23)c1 (stereo not given)	-3.86%
